Data: PubChem BioAssay AID651730 (NMMLSC, 2012)
A number with no mark means an inactive call. How the calls were made is not given here.

assay: V-ATPase regulators in yeast, S. cerevisiae, pHLuorin, powder sets 2-3, dose response (AID 651730); conditions: S. cerevisiae vacuolar pH, pHluorin fluorescence; series mostly up to 100 µM; response, percent: at the top concentration

Structure (SMILES) | response, percent
O=C(c1ccc(Br)o1)N1CCN(c2nc3ccc(F)cc3s2)CC1 | 1.17%
O=C(Nc1ccccc1N1CCOCC1)c1ccc(Br)o1 | -7.84%
COCc1cccc(C(=O)N2CCN(c3nc4ccc(F)cc4s3)CC2)c1 | 0.01%
O=C(c1ccc(C(F)(F)F)o1)N1CCN(c2nc3ccc(F)cc3s2)CC1 | -1.21%
O=C(Nc1ccccc1N1CCOCC1)c1cccc(Br)n1 | 2.41%
Cc1cccc(C(=O)Nc2ccccc2N2CCOCC2)n1 | 0.96%
Cc1cccc(C(=O)N2CCN(c3nc4ccc(F)cc4s3)CC2)n1 | 1.45%
N#Cc1ccnc(C(=O)Nc2ccccc2N2CCOCC2)c1 | -3.19%
CS(=O)(=O)c1cccc(C(=O)Nc2ccccc2N2CCOCC2)c1 | -2.07%
O=C(Nc1ccccc1N1CCOCC1)c1cccc(C(F)(F)F)n1 | -3.19%
N#Cc1cccc(C(=O)N2CCN(c3nc4ccc(F)cc4s3)CC2)c1 | 0.65%
O=C(Nc1ccccc1N1CCOCC1)c1ccc(-c2ccccc2)o1 | 0.32%
